# Results published in publication PMC7862700, “An all-to-all approach to the identification of sequence-specific readers for epigenetic DNA modifications on cytosine”.
# Columns and labels:
# Assay in all cases: DAPPL (digital affinity profiling via proximity ligation, sequencing); 10 mM Tris-HCl pH 7.5, 50 mM NaCl, 1 mM DTT, 4% glycerol, room temperature, 30 min; GST-TFs on glutathione beads, 16-mer random dsDNA library, 0.1% formaldehyde crosslink after washing; high values mean tight binding
# FEV = target: T1, FEV (Homo sapiens, UniProt Q99581 1-238); settings: protein: recombinant; tags: N-terminal GST; dsDNA, one strand shown
# T1 sequence: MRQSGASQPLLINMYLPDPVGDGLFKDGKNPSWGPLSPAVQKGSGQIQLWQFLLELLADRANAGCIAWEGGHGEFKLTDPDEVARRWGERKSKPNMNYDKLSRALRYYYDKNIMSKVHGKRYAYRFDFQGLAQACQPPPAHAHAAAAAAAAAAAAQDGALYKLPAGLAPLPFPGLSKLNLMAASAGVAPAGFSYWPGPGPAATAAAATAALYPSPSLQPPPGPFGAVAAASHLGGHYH
# Summary of the method: (§1)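 Yeast served to express human transcription factors as GST fusions, which were then captured on glutathione beads and labelled with DNA barcodes. Pooled with a tag-only sample, they were incubated with 200 nmole of a 16-mer random double-stranded DNA library for 30 min at room temperature in Tris/NaCl/DTT/glycerol buffer, washed, crosslinked with 0.1% formaldehyde, ligated by proximity, amplified by PCR and sequenced. Dividing each hexamer's read frequency for a factor by its frequency for the tag-only sample gives the binding signal.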
# ETV5 = ETV5 (Homo sapiens, UniProt P41161 1-510); settings: protein: recombinant; tags: N-terminal GST; dsDNA, one strand shown
# Summary of the method: as §1
# HSF1 = HSF1 (Homo sapiens, UniProt Q00613 1-529); settings: protein: recombinant; tags: N-terminal GST; chain copies: 3; dsDNA, one strand shown
# Summary of the method: as §1
# SPIC = target: T2, SPIC (Homo sapiens, UniProt Q8N5J4 1-248); settings: protein: recombinant; tags: N-terminal GST; dsDNA, one strand shown
# T2 sequence: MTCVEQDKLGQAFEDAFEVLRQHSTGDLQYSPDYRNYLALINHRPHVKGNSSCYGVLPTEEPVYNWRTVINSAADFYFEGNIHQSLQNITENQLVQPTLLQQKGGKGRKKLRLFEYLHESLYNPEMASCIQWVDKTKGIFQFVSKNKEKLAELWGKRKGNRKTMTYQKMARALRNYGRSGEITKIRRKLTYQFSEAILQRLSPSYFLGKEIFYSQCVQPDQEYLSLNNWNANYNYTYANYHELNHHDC
# Summary of the method: as §1
# ELF4 = ELF4 (Homo sapiens, UniProt Q99607 1-663); settings: protein: recombinant; tags: N-terminal GST; dsDNA, one strand shown
# Summary of the method: as §1
# ELK4 = target: T3, ELK4 (Homo sapiens, UniProt P28324-2 1-405); settings: protein: recombinant; tags: N-terminal GST; dsDNA, one strand shown
# T3 sequence: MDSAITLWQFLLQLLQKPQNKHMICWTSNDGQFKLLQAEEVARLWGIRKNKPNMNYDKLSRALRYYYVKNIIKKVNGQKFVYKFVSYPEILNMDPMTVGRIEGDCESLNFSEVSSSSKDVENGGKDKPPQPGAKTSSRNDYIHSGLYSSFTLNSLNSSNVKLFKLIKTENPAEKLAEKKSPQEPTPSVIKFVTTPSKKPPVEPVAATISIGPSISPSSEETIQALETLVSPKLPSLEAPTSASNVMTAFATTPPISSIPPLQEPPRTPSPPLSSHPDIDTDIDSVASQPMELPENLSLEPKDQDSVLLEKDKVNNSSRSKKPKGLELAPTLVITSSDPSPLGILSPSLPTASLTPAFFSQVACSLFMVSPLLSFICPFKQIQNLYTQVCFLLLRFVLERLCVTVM
# Summary of the method: as §1
# ETV2 = target: T4, ETV2 (Homo sapiens, UniProt O00321 1-342); settings: protein: recombinant; tags: N-terminal GST; dsDNA, one strand shown
# T4 sequence: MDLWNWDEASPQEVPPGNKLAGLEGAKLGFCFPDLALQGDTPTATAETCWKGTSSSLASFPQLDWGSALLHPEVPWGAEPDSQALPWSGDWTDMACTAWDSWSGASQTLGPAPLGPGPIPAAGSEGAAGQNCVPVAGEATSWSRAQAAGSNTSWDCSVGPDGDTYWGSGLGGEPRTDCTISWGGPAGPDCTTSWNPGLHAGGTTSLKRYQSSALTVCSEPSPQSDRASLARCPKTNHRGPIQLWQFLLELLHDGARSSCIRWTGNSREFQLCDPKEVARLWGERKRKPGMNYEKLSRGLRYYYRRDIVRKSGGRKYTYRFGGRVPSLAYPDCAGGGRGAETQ
# Summary of the method: as §1
# ELF3 = target: T5, ELF3 (Homo sapiens, UniProt P78545 1-371); settings: protein: recombinant; tags: N-terminal GST; dsDNA, one strand shown
# T5 sequence: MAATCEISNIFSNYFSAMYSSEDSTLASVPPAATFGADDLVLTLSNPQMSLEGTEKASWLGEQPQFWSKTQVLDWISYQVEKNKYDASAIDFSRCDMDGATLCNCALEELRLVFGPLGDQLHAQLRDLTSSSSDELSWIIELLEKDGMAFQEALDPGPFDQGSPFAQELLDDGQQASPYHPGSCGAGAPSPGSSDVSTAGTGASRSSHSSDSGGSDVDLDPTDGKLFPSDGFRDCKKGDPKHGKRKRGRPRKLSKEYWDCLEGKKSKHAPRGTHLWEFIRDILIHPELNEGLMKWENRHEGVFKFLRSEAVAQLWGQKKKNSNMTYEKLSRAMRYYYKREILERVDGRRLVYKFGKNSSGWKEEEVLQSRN
# Summary of the method: as §1
# CRX = CRX (Homo sapiens, UniProt O43186 1-299); settings: protein: recombinant; tags: N-terminal GST; dsDNA, one strand shown
# Summary of the method: as §1
# ETV1 = ETV1 (Homo sapiens, UniProt P50549 1-477); settings: protein: recombinant; tags: N-terminal GST; dsDNA, one strand shown
# Summary of the method: as §1
# ERF = target: T6, ERF (Homo sapiens, UniProt P50548 1-548); settings: protein: recombinant; tags: N-terminal GST; dsDNA, one strand shown
# T6 sequence: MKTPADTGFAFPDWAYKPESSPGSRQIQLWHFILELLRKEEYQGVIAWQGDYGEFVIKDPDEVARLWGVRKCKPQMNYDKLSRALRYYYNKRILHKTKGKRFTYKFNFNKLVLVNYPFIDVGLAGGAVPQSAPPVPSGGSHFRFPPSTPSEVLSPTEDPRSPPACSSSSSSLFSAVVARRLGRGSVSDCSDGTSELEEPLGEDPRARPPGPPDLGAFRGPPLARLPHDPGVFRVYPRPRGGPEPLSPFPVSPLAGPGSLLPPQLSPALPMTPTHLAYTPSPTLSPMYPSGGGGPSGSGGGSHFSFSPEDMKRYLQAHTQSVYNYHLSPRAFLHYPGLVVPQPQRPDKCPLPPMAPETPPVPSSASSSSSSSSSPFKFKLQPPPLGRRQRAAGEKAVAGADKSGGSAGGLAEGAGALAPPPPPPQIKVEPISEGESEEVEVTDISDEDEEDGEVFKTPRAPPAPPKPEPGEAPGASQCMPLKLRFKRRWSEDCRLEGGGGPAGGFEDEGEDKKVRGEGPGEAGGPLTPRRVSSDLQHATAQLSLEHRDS
# Summary of the method: as §1
# ETV3L = target: T7, ETV3L (Homo sapiens, UniProt Q6ZN32 1-361); settings: protein: recombinant; tags: N-terminal GST; dsDNA, one strand shown
# T7 sequence: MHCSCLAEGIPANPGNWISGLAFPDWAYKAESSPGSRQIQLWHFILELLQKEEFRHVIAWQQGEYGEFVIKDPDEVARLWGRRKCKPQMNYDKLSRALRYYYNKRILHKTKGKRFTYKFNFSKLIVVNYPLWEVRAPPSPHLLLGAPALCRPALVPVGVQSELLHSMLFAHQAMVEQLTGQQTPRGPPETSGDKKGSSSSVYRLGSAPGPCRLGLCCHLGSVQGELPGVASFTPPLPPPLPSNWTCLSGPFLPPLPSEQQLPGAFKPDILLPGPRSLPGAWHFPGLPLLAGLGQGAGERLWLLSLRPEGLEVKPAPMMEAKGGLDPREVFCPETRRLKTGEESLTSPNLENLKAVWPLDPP
# Summary of the method: as §1
# ETS2 = target: T8, ETS2 (Homo sapiens, UniProt P15036 1-469); settings: protein: recombinant; tags: N-terminal GST; dsDNA, one strand shown
# T8 sequence: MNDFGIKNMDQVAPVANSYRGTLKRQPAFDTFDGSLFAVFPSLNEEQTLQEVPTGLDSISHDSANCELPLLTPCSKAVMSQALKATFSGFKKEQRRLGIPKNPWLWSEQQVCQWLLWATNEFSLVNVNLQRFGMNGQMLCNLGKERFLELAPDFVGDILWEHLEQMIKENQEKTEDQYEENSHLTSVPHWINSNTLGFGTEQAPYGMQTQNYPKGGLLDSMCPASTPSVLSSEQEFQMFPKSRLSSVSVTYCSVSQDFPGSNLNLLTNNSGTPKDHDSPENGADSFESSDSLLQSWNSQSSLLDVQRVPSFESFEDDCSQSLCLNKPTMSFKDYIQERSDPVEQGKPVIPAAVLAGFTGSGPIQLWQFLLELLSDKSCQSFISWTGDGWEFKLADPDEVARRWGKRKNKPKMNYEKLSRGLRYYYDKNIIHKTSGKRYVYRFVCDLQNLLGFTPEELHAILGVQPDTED
# Summary of the method: as §1
# SPDEF = target: T9, SPDEF (Homo sapiens, UniProt O95238 1-335); settings: protein: recombinant; tags: N-terminal GST; dsDNA, one strand shown
# T9 sequence: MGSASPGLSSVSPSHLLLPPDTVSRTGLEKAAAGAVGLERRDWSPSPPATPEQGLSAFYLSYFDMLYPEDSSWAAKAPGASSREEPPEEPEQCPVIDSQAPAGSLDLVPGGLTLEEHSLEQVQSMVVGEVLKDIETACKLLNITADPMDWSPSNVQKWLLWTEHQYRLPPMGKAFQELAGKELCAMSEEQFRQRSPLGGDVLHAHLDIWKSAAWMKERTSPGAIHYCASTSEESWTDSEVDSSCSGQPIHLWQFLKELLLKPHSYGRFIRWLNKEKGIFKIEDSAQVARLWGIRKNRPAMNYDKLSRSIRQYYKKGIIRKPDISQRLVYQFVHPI
# Summary of the method: as §1
# ETV7 = target: T10, ETV7 (Homo sapiens, UniProt Q9Y603 1-341); settings: protein: recombinant; tags: N-terminal GST; dsDNA, one strand shown
# T10 sequence: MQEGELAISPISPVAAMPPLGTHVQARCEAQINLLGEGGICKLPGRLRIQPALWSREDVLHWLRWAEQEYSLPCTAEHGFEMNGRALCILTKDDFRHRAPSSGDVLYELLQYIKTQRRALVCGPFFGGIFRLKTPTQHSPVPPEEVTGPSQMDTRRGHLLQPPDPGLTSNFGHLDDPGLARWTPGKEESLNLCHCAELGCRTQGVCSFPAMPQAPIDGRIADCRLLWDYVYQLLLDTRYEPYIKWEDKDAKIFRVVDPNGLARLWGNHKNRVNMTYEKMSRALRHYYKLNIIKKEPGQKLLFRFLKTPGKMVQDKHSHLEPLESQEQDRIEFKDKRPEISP
# Summary of the method: as §1
# ELF5 = target: T11, ELF5 (Homo sapiens, UniProt Q9UKW6-2 1-255); settings: protein: recombinant; tags: N-terminal GST; dsDNA, one strand shown
# T11 sequence: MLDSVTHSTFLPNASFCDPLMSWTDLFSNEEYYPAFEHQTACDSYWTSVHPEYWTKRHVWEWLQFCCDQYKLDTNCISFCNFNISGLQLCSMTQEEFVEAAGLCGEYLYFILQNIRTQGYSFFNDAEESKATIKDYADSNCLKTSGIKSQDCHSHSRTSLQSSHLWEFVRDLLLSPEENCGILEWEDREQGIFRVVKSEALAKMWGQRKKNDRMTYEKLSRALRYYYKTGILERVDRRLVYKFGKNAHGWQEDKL
# Summary of the method: as §1
# ETV3 = target: T12, ETV3 (Homo sapiens, UniProt P41162-2 1-143); settings: protein: recombinant; tags: N-terminal GST; dsDNA, one strand shown
# T12 sequence: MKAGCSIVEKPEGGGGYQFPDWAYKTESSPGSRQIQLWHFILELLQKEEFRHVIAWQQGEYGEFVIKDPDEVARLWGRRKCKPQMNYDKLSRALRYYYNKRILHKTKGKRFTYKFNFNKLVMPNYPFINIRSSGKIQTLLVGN
# Summary of the method: as §1
# ETV6 = ETV6 (Homo sapiens, UniProt P41212 1-452); settings: protein: recombinant; tags: N-terminal GST; dsDNA, one strand shown
# Summary of the method: as §1
# ETV5, sequence (P41161 whole entry): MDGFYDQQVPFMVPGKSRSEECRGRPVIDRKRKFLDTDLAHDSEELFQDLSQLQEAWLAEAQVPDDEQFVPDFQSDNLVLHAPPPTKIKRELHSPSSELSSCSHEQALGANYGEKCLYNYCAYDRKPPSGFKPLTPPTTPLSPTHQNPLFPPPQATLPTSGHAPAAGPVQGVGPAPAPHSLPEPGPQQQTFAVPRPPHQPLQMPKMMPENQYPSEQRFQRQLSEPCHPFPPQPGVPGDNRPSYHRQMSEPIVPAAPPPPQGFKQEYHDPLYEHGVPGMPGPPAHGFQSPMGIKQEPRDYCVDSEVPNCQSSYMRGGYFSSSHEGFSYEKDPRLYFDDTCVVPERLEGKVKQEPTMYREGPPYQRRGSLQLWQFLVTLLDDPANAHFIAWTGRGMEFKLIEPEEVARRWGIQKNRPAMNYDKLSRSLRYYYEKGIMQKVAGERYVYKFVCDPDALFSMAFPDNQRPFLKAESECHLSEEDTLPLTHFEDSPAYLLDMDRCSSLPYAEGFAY
# HSF1, sequence (Q00613 whole entry): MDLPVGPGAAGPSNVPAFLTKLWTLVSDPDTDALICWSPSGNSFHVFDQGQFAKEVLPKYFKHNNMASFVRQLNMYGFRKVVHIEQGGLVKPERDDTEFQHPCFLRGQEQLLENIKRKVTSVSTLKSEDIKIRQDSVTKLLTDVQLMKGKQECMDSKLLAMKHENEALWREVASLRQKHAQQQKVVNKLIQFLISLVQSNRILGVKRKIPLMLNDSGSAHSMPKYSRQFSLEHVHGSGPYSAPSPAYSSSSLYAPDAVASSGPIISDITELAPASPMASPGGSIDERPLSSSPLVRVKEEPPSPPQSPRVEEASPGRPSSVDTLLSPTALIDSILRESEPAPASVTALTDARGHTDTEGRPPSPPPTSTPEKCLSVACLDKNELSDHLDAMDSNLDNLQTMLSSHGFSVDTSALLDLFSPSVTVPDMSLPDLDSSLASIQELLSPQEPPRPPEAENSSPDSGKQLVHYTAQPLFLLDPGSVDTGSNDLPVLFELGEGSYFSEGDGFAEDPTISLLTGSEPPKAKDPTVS
# ETV6, sequence (P41212 whole entry): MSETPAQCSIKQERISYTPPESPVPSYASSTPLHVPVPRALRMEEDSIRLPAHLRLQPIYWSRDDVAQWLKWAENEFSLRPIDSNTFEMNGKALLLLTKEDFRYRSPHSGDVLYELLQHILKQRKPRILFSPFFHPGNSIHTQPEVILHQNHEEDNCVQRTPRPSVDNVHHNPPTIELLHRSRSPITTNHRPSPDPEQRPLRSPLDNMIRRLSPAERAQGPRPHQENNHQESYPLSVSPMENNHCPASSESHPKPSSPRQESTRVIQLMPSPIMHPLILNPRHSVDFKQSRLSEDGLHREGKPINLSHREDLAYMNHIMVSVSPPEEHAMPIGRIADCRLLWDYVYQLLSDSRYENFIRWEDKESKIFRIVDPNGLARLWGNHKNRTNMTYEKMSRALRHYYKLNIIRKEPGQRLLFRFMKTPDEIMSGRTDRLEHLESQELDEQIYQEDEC
# CRX, sequence (O43186 whole entry): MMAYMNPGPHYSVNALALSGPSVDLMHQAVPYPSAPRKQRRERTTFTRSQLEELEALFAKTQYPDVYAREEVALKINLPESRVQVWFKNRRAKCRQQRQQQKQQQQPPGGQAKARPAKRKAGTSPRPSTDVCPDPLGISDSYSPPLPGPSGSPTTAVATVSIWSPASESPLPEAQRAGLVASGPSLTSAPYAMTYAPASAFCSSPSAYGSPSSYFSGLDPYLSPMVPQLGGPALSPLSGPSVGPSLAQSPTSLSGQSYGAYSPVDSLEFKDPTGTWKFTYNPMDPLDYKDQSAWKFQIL
# ELF4, sequence (Q99607 whole entry): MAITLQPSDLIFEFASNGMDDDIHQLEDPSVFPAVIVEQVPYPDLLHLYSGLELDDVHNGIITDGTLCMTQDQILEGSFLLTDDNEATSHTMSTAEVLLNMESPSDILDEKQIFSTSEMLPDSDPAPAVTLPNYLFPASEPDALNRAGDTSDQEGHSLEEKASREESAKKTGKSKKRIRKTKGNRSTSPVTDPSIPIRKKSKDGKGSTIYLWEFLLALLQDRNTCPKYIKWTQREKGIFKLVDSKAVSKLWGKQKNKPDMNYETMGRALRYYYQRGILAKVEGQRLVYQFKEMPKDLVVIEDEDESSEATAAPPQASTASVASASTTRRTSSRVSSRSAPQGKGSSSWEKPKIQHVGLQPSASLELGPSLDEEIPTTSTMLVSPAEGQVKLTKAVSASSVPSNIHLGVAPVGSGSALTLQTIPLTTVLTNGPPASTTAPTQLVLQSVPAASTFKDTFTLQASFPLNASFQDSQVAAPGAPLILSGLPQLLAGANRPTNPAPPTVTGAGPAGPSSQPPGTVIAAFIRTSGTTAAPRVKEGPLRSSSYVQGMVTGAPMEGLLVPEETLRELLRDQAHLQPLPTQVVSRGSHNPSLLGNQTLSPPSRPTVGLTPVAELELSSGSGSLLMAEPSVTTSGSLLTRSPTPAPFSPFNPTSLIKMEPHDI
# ETV1, sequence (P50549 whole entry): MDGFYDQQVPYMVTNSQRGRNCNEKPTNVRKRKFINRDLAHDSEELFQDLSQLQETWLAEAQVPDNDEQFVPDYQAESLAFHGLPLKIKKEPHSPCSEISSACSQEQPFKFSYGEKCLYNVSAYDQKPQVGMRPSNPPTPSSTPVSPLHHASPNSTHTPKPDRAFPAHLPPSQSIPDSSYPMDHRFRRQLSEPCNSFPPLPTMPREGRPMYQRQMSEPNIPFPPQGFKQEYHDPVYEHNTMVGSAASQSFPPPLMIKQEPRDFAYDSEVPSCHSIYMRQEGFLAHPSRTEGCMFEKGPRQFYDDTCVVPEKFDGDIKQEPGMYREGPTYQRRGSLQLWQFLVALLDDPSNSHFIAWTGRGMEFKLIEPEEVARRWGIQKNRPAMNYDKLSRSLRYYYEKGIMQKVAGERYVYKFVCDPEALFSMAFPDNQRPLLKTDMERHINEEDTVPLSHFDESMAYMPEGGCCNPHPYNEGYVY
sequence,measurement,setting,value
ATCATG,binding signal,FEV,"1.13 fold enrichment (6-mer frequency, TF over GST control)"
same,binding signal,ETV5,"1.09 fold enrichment (6-mer frequency, TF over GST control)"
same,binding signal,HSF1,"1.09 fold enrichment (6-mer frequency, TF over GST control)"
same,binding signal,SPIC,"1.09 fold enrichment (6-mer frequency, TF over GST control)"
same,binding signal,ELF4,"1.09 fold enrichment (6-mer frequency, TF over GST control)"
same,binding signal,ELK4,"1.14 fold enrichment (6-mer frequency, TF over GST control)"
same,binding signal,ETV2,"1.18 fold enrichment (6-mer frequency, TF over GST control)"
same,binding signal,ELF3,"1.25 fold enrichment (6-mer frequency, TF over GST control)"
same,binding signal,CRX,"1.21 fold enrichment (6-mer frequency, TF over GST control)"
same,binding signal,ETV1,"1.19 fold enrichment (6-mer frequency, TF over GST control)"
same,binding signal,ERF,"1.19 fold enrichment (6-mer frequency, TF over GST control)"
same,binding signal,ETV3L,"1.08 fold enrichment (6-mer frequency, TF over GST control)"
same,binding signal,ETS2,"1.14 fold enrichment (6-mer frequency, TF over GST control)"
same,binding signal,SPDEF,"1.07 fold enrichment (6-mer frequency, TF over GST control)"
same,binding signal,ETV7,"1.13 fold enrichment (6-mer frequency, TF over GST control)"
same,binding signal,ELF5,"1.11 fold enrichment (6-mer frequency, TF over GST control)"
same,binding signal,ETV3,"1.19 fold enrichment (6-mer frequency, TF over GST control)"
same,binding signal,ETV6,"1.08 fold enrichment (6-mer frequency, TF over GST control)"
